# “And” between values parts separate entries of the source, which are not always exact repeats. Equal entries are not always repeated. The source made the active and inactive calls. Cut-off read from the data, not from the text of the source, unless noted: active = parasite load remaining mostly below about 12% (no sharp cut-off); inactive = mostly above about 10%.
# Experiments:
# [1] = liver-stage malaria parasite growth inhibition, primary screen, cell-based, HepG2, luciferase luminescence, HepG2 viability (AID 624349);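 note: 100% = mean of DMSO negative control wells on the same plate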; details: P. berghei liver stage in HepG2, luciferase luminescence, concentration not given here; parasite load remaining: stronger effect = lower value; viability: measured here: HepG2 viability without parasites
# [2] = stimulators of nuclear beta-catenin in C2C12, primary screen, imaging, WNT3A-conditioned medium, mouse C2C12, NPC library (AID 1117326; in the data active = nuclear beta-catenin stimulation mostly above about 4.2%, no sharp cut-off; inactive = mostly below about 10%; note: reference of the scale not given here); details: stronger effect = higher value
# [3] = stimulators of insulin release from INS-1E, primary screen, cell-based, 5 mM glucose, NPC library (AID 1117329;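 active = compound raises insulin release from rat beta cells at 5 mM glucose, no numeric limit stated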; note: reference of the scale not given here); details: rat INS-1E insulin secretion, at 10 µM, stronger effect = higher value
# [4] = growth inhibition of GSK3B-pretreated HCT116 cells – cell-based, CellTiter-Glo, 0.2 to 20 µM (AID 1117336;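 active = compounds lowering colon cancer cell viability after pretreatment blocking the GSK3B kinase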); details: HCT116 viability after GSK3B inhibitor, at 20 µM, stronger effect = higher value
# [5] = inhibition of endothelial tube formation, primary screen, imaging, VEGF stimulated, CD31 staining, tube area, NPC library (AID 1117340;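 active = compound that reduces growth-factor-driven endothelial tube area in a mixed cell culture, no cutoff stated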); details: VEGF-stimulated ADSC/ECFC co-culture, at 10 µM, stronger effect = higher value
# [6] = glucagon-like peptide 1 release enhancers, primary assay, NCI-H716 cell line, NPC library (AID 1117341;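 active = compound raises GLP1 secretion from the human gut endocrine cells, with no numeric limit stated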; note: reference of the scale not given here); details: NCI-H716 cells, at 10 µM, stronger effect = higher value
# [7] = HCT116 colon cancer cell growth inhibition, primary screen, CellTiter-Glo luminescence, NPC library (AID 1117342;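 active = compounds that lower survival of HCT116 colon cancer cells in the luminescence readout, no numeric limit stated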); details: at 20 µM (top of the series)
# [8] = CellTiter-Glo luminescent readout of SW480 viability loss, NPC library primary (AID 1117343;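 active = compounds that lower viability of the colon cancer cells in the luminescence readout, with no numeric limit stated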); details: CellTiter-Glo luminescence; at 20 µM (top of the series)
# [9] = decreased DLD-1 cellular survival, CellTiter-Glo luminescent readout, NPC compound collection, primary HTS (AID 1117346;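 active = compounds that lower survival of DLD-1 colon cancer cells in the luminescence readout, no cutoff given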); details: DLD-1 viability, CellTiter-Glo luminescence; at 20 µM (top of the series)
# [10] = molecular target: 6-phosphogluconate dehydrogenase, decarboxylating (Homo sapiens) (UniProt P52209); test: 6PGD enzyme inhibitors, primary screen, biochemical, human, recombinant enzyme, NADPH absorbance (AID 1159550;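 active = at least 20% inhibition of 6-phosphogluconate dehydrogenase activity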); details: recombinant 6PGD, NADPH absorbance 341 nm; at 10 µM; stronger effect = higher value
# Chain of 6-phosphogluconate dehydrogenase, decarboxylating (Homo sapiens) (P52209 whole entry, looked up): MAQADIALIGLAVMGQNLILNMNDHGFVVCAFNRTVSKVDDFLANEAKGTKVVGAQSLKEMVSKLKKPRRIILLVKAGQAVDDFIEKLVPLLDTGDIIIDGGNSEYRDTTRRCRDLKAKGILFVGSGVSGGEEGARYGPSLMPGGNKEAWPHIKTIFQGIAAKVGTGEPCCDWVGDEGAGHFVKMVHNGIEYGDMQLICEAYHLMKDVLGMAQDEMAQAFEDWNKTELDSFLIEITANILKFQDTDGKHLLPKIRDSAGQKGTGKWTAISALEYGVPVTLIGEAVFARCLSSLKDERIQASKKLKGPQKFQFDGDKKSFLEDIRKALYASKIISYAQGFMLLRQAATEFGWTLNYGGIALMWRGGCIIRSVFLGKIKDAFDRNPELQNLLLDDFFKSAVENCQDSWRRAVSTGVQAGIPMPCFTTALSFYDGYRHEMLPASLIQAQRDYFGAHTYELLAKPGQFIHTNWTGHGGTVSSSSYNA
SMILES,parasite load remaining [1],viability [1],nuclear beta-catenin stimulation ([2]; at 10 µM),"nuclear beta-catenin stimulation ([2]; stimulation, at 2 µM) [%]",insulin secretion stimulation [3],viability decrease [4],tube area decrease [5],GLP1 secretion stimulation [6],inhibition of viability [7],viability decrease (inhibition) [8],viability decrease (inhibition) [9],inhibition [10]
N[C@@H](CCC(=O)N[C@@H](CS)C(=O)NCC(=O)O)C(=O)O,31.4% (inactive),68.2%,-1% (inactive),4,-0.3% (inactive),-46.1% (inactive),16.9% (inactive),-3.8% (inactive),5.53% (inactive),8.1% (inactive),-4.3% (inactive),0.532% (inactive)
O=C(CCBr)N1CCN(C(=O)CCBr)CC1,146% (inactive) and 41.7% (inactive),86.4% and 105%,1.4% (inactive),1.7,-2.1% (inactive),56.1% (active),60.5% (active),-4.4% (inactive),-0.5% (inactive),3.9% (inactive),-14% (inactive),-1.69% (inactive)
CC1(C)O[C@@H]2C[C@H]3[C@@H]4CCC5=CC(=O)CC[C@]5(C)[C@@]4(F)[C@@H](O)C[C@]3(C)[C@]2(C(=O)CCl)O1,116% (inactive),97.4%,-0.6% (inactive),0.3,-0.7% (inactive),-39% (inactive),10.2% (inactive),-1.7% (inactive),-4.27% (inactive),9.4% (inactive),-22.2% (inactive),12.4% (inactive)
O=C(OCC(O)CO)c1ccccc1Nc1ccnc2cc(Cl)ccc12 (stereo not drawn),9.85% (inactive) and 91.3% (inactive) and 74.6% (inactive),47.1% and 73.6% and 92%,3.1% (inactive),-0.3,6.1% (inactive),53.3% (active),-3.6% (inactive),-2.3% (inactive),38.5% (inactive),53.8% (active),6.3% (inactive),11.2% (inactive)
CC1(C)O[C@@H]2C[C@H]3[C@@H]4C[C@H](F)C5=CC(=O)CC[C@]5(C)[C@H]4[C@@H](O)C[C@]3(C)[C@]2(C(=O)CO)O1,156% (inactive),105%,-1.9% (inactive),4,6.1% (inactive),0.8% (inactive),-40.9% (inactive),1.2% (inactive),0.1% (inactive),-2.1% (inactive),-16.6% (inactive),8.44% (inactive)
NS(=O)(=O)c1cc2c(cc1Cl)NC(CSCc1ccccc1)=NS2(=O)=O,72.5% (inactive) and 98.3% (inactive) and 56.3% (inactive),97% and 76.2% and 98.6%,-0.6% (inactive),0.7,0% (inactive),-14.2% (inactive),5% (inactive),0.4% (inactive),-3.3% (inactive),0.9% (inactive),-17.1% (inactive),-3.14% (inactive)
CCn1cc(C(=O)O)c(=O)c2cnc(N3CCCC3)nc21,91.2% (inactive) and 141% (inactive),104% and 72%,-0.4% (inactive),1.2,-0.4% (inactive),-29.5% (inactive),1.8% (inactive),1.2% (inactive),0% (inactive),11.2% (inactive),-1.2% (inactive),5.15% (inactive)
C[C@]12CCC(=O)C=C1C=C[C@@H]1[C@@H]2CC[C@@]2(C)[C@H]1CC[C@@]21CCC(=O)O1,17.5% (inactive),73%,2.7% (inactive),1.9,-2.6% (inactive),22.8% (inactive),9% (inactive),3.3% (inactive),33.6% (inactive),60.5% (active),11.5% (inactive),-1.14% (inactive)
O=C1OC(c2ccc(O)cc2)(c2ccc(O)cc2)c2ccccc21,95% (inactive) and 84.8% (inactive),73.9% and 95.1%,1.3% (inactive),0,11.5% (inactive),31.1% (inactive),14.1% (inactive),11.8% (inactive),12% (inactive),80.7% (active),43.5% (inactive),-2.11% (inactive)
O=C(O)c1cn(-c2ccc(F)cc2)c2cc(N3CCNCC3)c(F)cc2c1=O,63.8% (inactive) and 65.5% (inactive) and 24.1% (inactive),92.7% and 132% and 71%,0.8% (inactive),2.8,0.8% (inactive),28.3% (inactive),-4.3% (inactive),-2.6% (inactive),29.7% (inactive),-14.9% (inactive),-10.5% (inactive),0.148% (inactive)
CCCCCCOc1ccccc1C(N)=O,151% (inactive),88.6%,2.2% (inactive),-1,-0.6% (inactive),-31.8% (inactive),-2.6% (inactive),-2.8% (inactive),19.5% (inactive),36.2% (inactive),11.6% (inactive),-1.25% (inactive)
Nc1nccs1,56.3% (inactive),97.8%,-1.6% (inactive),0.3,-0.1% (inactive),12.4% (inactive),5.4% (inactive),-1% (inactive),25.5% (inactive),66.3% (active),10% (active),5.79% (inactive)
CCN1CCN(C(=O)N[C@@H](C(=O)N[C@@H]2C(=O)N3C(C(=O)O)=C(CSc4nnnn4C)CS[C@H]23)c2ccc(O)cc2)C(=O)C1=O,48.8% (inactive) and 79.5% (inactive) and 21.1% (inactive),114% and 80.3% and 69%,-0.5% (inactive),-1.5,1.3% (inactive),6.1% (inactive),-32.8% (inactive),5.2% (inactive),-2.2% (inactive),8.6% (inactive),3.3% (inactive),16.7% (inactive)
Nc1ccc(S(=O)(=O)Nc2ccccn2)cc1,73.3% (inactive) and 71.4% (inactive) and 46.1% (inactive),93.8% and 68.3% and 99%,-0.3% (inactive),1,-2.8% (inactive),-1.3% (inactive),7.9% (inactive),-3.8% (inactive),-12% (inactive),17.6% (inactive),-7.25% (inactive),4.06% (inactive)
O=C(O)CCC(=O)Nc1ccc(S(=O)(=O)Nc2nccs2)cc1,92.2% (inactive) and 146% (inactive) and 21.3% (inactive),97.3% and 69.1% and 82.2%,-0.6% (inactive),0.6,-2.6% (inactive),-3.7% (inactive),21% (inactive),-5.7% (inactive),2% (inactive),40.3% (inactive),9.45% (inactive),-5.92% (inactive)
Nc1ccc(S(=O)(=O)Nc2cnc3ccccc3n2)cc1,113% (inactive) and 43.6% (inactive),98.9% and 97%,-0.3% (inactive),0.7,1.2% (inactive),21% (inactive),-18.5% (inactive),4.1% (inactive),0.93% (inactive),-1% (inactive),-9.7% (inactive),10.4% (inactive)
CN(C)/N=N/c1nc[nH]c1C(N)=O,56% (inactive) and 17.1% (inactive),91.9% and 74%,1.8% (inactive),-1.7,1.8% (inactive),-107% (inactive),85.4% (active),-1.3% (inactive),-2.45% (inactive),34.5% (inactive),-4.2% (inactive),-2.23% (inactive)
COc1cccc(OC)c1C(=O)N[C@@H]1C(=O)N2[C@@H]1SC(C)(C)[C@@H]2C(=O)O,72.2% (inactive) and 53.5% (inactive),72.9% and 91.1%,-0.9% (inactive),-1.1,0.6% (inactive),-3.9% (inactive),-4.7% (inactive),-0.3% (inactive),-7% (inactive),17.4% (inactive),-4.8% (inactive),17.4% (inactive)
COc1ccc(C(=O)c2ccccc2)c(O)c1,175% (inactive) and 149% (inactive) and 68.3% (inactive),96.8% and 72.8% and 91.5%,1.5% (inactive),1,-2.9% (inactive),-5.25% (inactive),6.3% (inactive),0.5% (inactive),14.4% (inactive),3.3% (inactive),-0.05% (inactive),-7.36% (inactive)
Cc1cc(C)nc(NS(=O)(=O)c2ccc(N)cc2)n1,78.5% (inactive) and 292% (inactive) and 25.7% (inactive),96.6% and 70.6% and 93.3%,0.2% (inactive),0.2,0.4% (inactive),-0.3% (inactive),-24.8% (inactive),1.6% (inactive),-12.6% (inactive),35.5% (inactive),6.75% (inactive),1.62% (inactive)
CC(=O)OC/C=C(C)/C=C/C=C(C)/C=C/C1=C(C)CCCC1(C)C,135% (inactive) and 40.4% (inactive),96.6% and 98.5%,3.8% (inactive),3.9,3% (inactive),-11.9% (inactive),0.2% (inactive),5.9% (inactive),2.7% (inactive),-5.5% (inactive),-3.2% (inactive),-10.8% (inactive)
O=C1C(O)=C(O)C(=O)C(O)=C1O,67.5% (inactive) and 145% (inactive) and 28.2% (inactive),94.1% and 90.9% and 99%,-1.5% (inactive),0.7,1.9% (inactive),-21% (inactive),-10.5% (inactive),-1.5% (inactive),-0.4% (inactive),27.9% (inactive),23.1% (inactive),10.5% (inactive)
O=C(NC(Cc1cc(=O)[nH]c2ccccc12)C(=O)O)c1ccc(Cl)cc1 (stereo not drawn),149% (inactive) and 24.1% (inactive),88.8% and 69%,-0.8% (inactive),-1,2.6% (inactive),-6.2% (inactive),19.9% (inactive),-0.3% (inactive),3.17% (inactive),22.7% (inactive),-11.3% (inactive),4.66% (inactive)
CC(=O)Nc1ccc(O)cc1,99.6% (inactive) and 108% (inactive) and 46.1% (inactive),106% and 78.8% and 112%,-0.4% (inactive),-0.2,-0.1% (inactive),9.25% (inactive),-15.2% (inactive),1.9% (inactive),1.2% (inactive),34.3% (inactive),3.3% (inactive),13.8% (inactive)
